Source: PubChem BioAssay
Compounds with a hit are over-represented: about 6% of the library has one in this group of screens.
D3 ag: D3 dopamine receptor (human) agonism. P35462. D3R DiscoveRx beta-arrestin cells, luminescence, 90 min. max activation, %. AID 652048. 410,000 compounds, 0.58% hits; in the data active = max activation above about 30%
Target sequence (P35462 whole entry, looked up): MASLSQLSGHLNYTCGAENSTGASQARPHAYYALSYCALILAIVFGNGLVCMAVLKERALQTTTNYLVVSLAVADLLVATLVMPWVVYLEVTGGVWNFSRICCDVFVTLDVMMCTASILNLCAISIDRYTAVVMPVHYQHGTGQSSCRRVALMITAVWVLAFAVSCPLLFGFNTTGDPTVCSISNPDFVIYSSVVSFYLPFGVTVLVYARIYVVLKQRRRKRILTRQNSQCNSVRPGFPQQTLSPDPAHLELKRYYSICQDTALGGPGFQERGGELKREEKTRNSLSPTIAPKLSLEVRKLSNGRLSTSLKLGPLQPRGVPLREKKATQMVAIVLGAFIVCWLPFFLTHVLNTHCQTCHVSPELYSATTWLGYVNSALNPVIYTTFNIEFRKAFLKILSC
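Cells at 1500/well, incubated overnight, then treated with pinned compounds (dopamine as control) for 90 min at 37 degrees C. DiscoveRx reagent added for 30 - 60 minutes at room temperature; luminescence read.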
D1 potentiator: enhances dopamine response at the human D1 receptor; AID 504651; potentiation, % at 10 µM; HEK293 TREx D1 cells, calcium flux, dopamine EC20 potentiation; 360,000 compounds, 0.036% hits; P21728; in the data active = potentiation above about 30%
D1 antag: antagonists of human D1 dopamine receptor; AID 504652; HEK293 TREx D1 cells, calcium flux, dopamine EC80; stronger effect = lower value; activity change, negative = inhibition, % at 10 µM; P21728; 360,000 compounds, 3.2% hits; in the data active = activity change below about -30%
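Tetracycline-induced HEK293 T-REx cells with force-coupled D1 receptor were loaded with a no-wash calcium dye. Compound was added after a 10 s baseline and read kinetically for 180 s; EC80 dopamine was then added and calcium flux followed another 180 s.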
D3 antag: D3 dopamine receptor (human) antagonism; P35462; D3R cells, DiscoveRx beta-arrestin luminescence, antagonist mode; stronger effect = lower value; max response, negative = inhibition, %; 360,000 compounds, 2.5% hits; in the data active = max response below about -50%
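Cells expressing the human receptor were seeded at 1500 cells/well, incubated overnight at 37 degrees C in 5% CO2, then exposed to library compounds with dopamine controls for 90 minutes at 37 degrees C before luminescent detection.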
D1 ag: agonists of human D1 dopamine receptor. HEK293 T-REx D1 cells, calcium flux, agonist mode. P21728. 360,000 compounds, 1% hits. AID 504660. activation, % at 2 µM; in the data active = activation above about 30%
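Tetracycline-induced HEK293 TREx D1 cells, force-coupled to calcium signalling, were dye-loaded with a no-wash calcium kit. Compound was pin-added after a 10 s baseline. Fluorescence was read kinetically at 1 cycle/s for 180 s, with calcium rises flagged as agonism.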
Large screens that a line does not name were inactive; ! = a repeat was not active.

CCc1ccc2ncc(S(=O)(=O)c3ccc(C)c(C)c3)c(N3CCCC3)c2c1	D3 antag -56
CCc1ccccc1NC(=O)c1ccc(Cn2cc([N+](=O)[O-])cn2)cc1	D1 ag 38
CCN(CC)C(=O)C1CCN(Cc2ccc(OCc3ccccc3)cc2)CC1	none
CCCCOC(=O)Nc1ccc(C(=O)OCCC)cc1	D1 antag -31
CC(=O)c1ccc(NC(=S)N2CCCC2)cc1	none
C(=C\c1ccccc1)/CN1CCN(C(c2cccc3ccccc23)c2nnnn2Cc2ccccc2)CC1 (stereo not drawn)	D3 antag inconclusive (no result: D1 potentiator, D1 antag, D1 ag)
N#CCCN(C(=O)COC(=O)c1ccc(S(=O)(=O)N2CCCC2)cc1)c1cccc(Cl)c1	D1 ag 31
O=C(O)/C=C/C(=O)N1CCN(c2cccc(Cl)c2)CC1	D1 antag -40.8, D3 antag -59.8
Cc1ccc(S(=O)(=O)CCC(=O)NCc2ccccc2F)cc1	none
Cc1ccc(CNC(=O)CSCc2ccc(F)cc2)cc1	D1 antag -36!
CCN1CCN(c2ccc([N+](=O)[O-])c(Sc3nc4ccccc4[nH]3)c2)CC1	D3 antag -94
COc1ccc(CCn2cc3c(c2-c2ccccc2Br)c(=O)n(C)c(=O)n3C)cc1OC	none (no result: D3 antag)
CC1CN(C(C)C)C(C)CC1OC(=O)c1ccccc1 (stereo not drawn)	none
COc1ccccc1CN1CCc2c([nH]c3ccccc23)C1	D3 antag -90
O=C(Cc1ccccc1)NNc1ccc2ccccc2c1	D1 antag -49
CC1=C(C(=O)Nc2cccnc2)C(c2ccc(F)cc2)n2nc(-c3cccc(C)c3)nc2N1 (stereo not drawn)	none (no result: D3 antag)
O=C(NCc1ccc(F)cc1)C1CCCN(C(=O)Nc2ccc(F)cc2)C1 (stereo not drawn)	D1 antag -86
CN(C)c1ccc(/C=C2\SC(N3CCCCC3)=NC2=O)cc1	D1 ag 37
Cc1ccccc1NC(=O)/C(=C\c1cccs1)NC(=O)c1ccccc1	D3 antag -54
COc1ccc(NC(=O)c2cccc(N3C(=O)C4C5C=CC(C5)C4C3=O)c2)c(OC)c1 (stereo not drawn)	none
COc1ccccc1OCCNC(=O)C1CCCCC1	D1 ag 34.2
CSc1ccc(OC2CCN(Cc3ccccc3)CC2)cc1	D3 antag -51
COc1ccc(NC(=O)C(=O)NCCC2CCCCN2S(=O)(=O)c2ccc(F)cc2)cc1 (stereo not drawn)	none
CCCCSCCCNC(=O)C1CCC(CNS(=O)(=O)c2c(C)cc(C)cc2C)CC1 (stereo not drawn)	none (no result: D3 antag)
Cc1ccc(CNC(=O)CC[C@H]2O[C@@H](n3cc(C)c(=O)[nH]c3=O)C[C@@H]2O)o1	none (no result: D1 potentiator, D1 antag, D1 ag)
COc1ccc(NC(=O)COC(=O)Cc2ccc(-c3ccccc3)cc2)c(OC)c1	none
Cc1ccc(S(=O)(=O)c2nnn3c2nc(N2CCOCC2)c2sccc23)cc1C	none (no result: D3 antag)
CCCNC(=S)N1CCN(c2nc(-c3ccc(C)cc3)cs2)CC1	D1 antag -35
Oc1cccc(C=Nc2cccc3ccccc23)c1O	D3 antag -75
O=C(c1ccc2c3c(cccc13)CC2)C1CCCN(Cc2ccncc2)C1 (stereo not drawn)	D3 antag -53
COC(=O)CN1C(=O)CSc2ccc(S(=O)(=O)Nc3cccc(C)c3C)cc21	none (no result: D3 antag)
Cc1ccc(C(=O)Nc2ccc3c(c2)N(C)C(=O)c2ccccc2S3)cc1F	none (no result: D3 antag)
COc1ccccc1NC(c1cccnc1)c1ccc2cccnc2c1O (stereo not drawn)	D3 antag inconclusive
CCN(CC)CCCNc1cc(C)c(C#N)c2nc3ccccc3n12	none (no result: D1 potentiator, D1 antag, D1 ag)
CN1CCC(=O)N(CCOc2ccccc2)CC1	D3 antag inconclusive
COc1ccc(CCC(=O)NNC(=O)c2ccc(F)cc2)cc1	D1 antag -30
COc1ccc(Cl)cc1NC(=O)CSc1nnc(C)n2c1cc1sccc12	none (no result: D3 antag)
Cc1ccc(S(=O)(=O)NC(=O)COc2cc(C)ccc2C(C)C)cc1	D1 antag -44, D3 antag -55
COc1nc2ccccc2nc1N1CCN(Cc2ccc3c(c2)OCO3)CC1	D3 antag -114
COc1ccc(N2CCN(C(=O)c3ccc4c(c3)[nH]c(=S)n3c5ccccc5nc43)CC2)cc1	D1 antag -32 (no result: D3 ag, D3 antag)
N#CC1=C(N)NC(SCc2ccccc2)=C(C#N)C12CCCCC2	D1 antag -36.2
CCN(CC)CCNC(=O)c1nn(C)c2c1CS(=O)(=O)c1ccccc1-2	none (no result: D3 antag)
Cc1ccc(-c2noc(CN(C(=O)c3cccs3)C(C)C)n2)cc1	D1 antag -30.5
CC(=O)c1ccc(O[C@@H]2O[C@H](CO)[C@@H](O)[C@H](O)[C@H]2O)cc1	none (no result: D1 potentiator, D1 antag, D1 ag)
Cc1cc(C)nc(Nc2nc3ccccc3o2)n1	D1 antag -31
N#CC1=C2SCN(C3CCCCC3)CN2C(=O)CC1c1ccc(Cl)cc1 (stereo not drawn)	D1 antag -60 (no result: D3 antag)
Cn1c(=O)oc2cc(S(=O)(=O)Nc3ccc(O)cc3)ccc21	D1 antag -31!
Cc1ccc(CS(=O)(=O)c2cn(CC(=O)N(C)c3ccccc3)c3ccccc23)cc1	none (no result: D3 antag)
O=C(O)CCC(=O)N1CCN(c2ncccn2)CC1	D1 antag -31.6
COc1ccc(CNC(=O)C2CCN(c3nnc(-n4c(C)ccc4C)s3)CC2)c(OC)c1	none (no result: D3 antag)
CN(Cc1ccccc1)C(=O)CSc1nc2ccccc2c(=O)n1Cc1ccco1	none
O=C1C2CCCCN2C(=O)N1CCCN1CCN(c2cccc(C(F)(F)F)c2)CC1 (stereo not drawn)	D3 antag -66.6 (no result: D1 potentiator, D1 antag, D1 ag)
CCOC(=O)Cc1ccc(Nc2nc(NCc3ccccc3)nc3ccsc23)cc1	none (no result: D1 potentiator, D1 antag, D1 ag)
O=C1c2cccnc2C(=O)N1Cc1ccc2c(c1)OCO2	D3 ag 41
N#Cc1c(Cl)nc(SCc2ccccc2)nc1-c1ccccc1	D1 antag -32.2 (no result: D3 ag, D3 antag)
Cn1c(=O)c(N)c2c3c(c(Br)ccc31)C(=O)c1ccccc1-2	D1 ag 73
Clc1ccc(C=Cc2ccccn2)c(Cl)c1	none (no result: D1 potentiator, D1 antag, D1 ag)
O=[N+]([O-])c1cc(CN2CCC(O)CC2)ccc1Cl	none
O=C1CC2(CCCC2)C(=O)N1c1ccc(S(=O)(=O)NCC2CC2)cc1Cl	none
